Here are results for 40 compounds from PubChem BioAssay (NCI).

The structures appear in SMILES notation. This is part of a sample that, as a whole, favours compounds with a hit. Of some 83,000 tested, about 20% had one in any assay.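 Note: values are percent growth. 100 is the growth of untreated cells, values between 100 and 0 indicate rising inhibition; between -100 and 0 indicates cell death.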 Activity calls are given as the source filed them. The calls were made as follows: active = growth percent below 10; inactive = the rest.

This experiment concerns MOLT-4 leukemia. As to the kind of experiment: NCI-60 one-dose screen, 48 h (100 = growth as untreated, 0 = no growth, -100 = all killed). The conditions noted are these: 10 µM unless noted.
As for `COCCOc1ccc2ncc(C#Cc3cncc(C(=O)Nc4ccc(CN5CCN(C)CC5)c(C(F)(F)F)c4)c3)n2n1`, the growth is 13.2% (inactive).

`CCOC(=O)c1c(N)c(C#N)cn1Cc1ccc(Cl)cc1Cl`: the growth is 65.1% (inactive).

On to `Cc1ccc(Nc2nc(SC(C)C)nc(-c3ccccc3)c2C#N)cc1`, for which the growth was 100% (inactive).

Consider `O=C(CSc1nc2ccccc2c(=O)n1-c1ccc(Cl)c(Cl)c1)Nc1ccc(S(=O)(=O)Nc2ccc(Cl)nn2)cc1`, for which the growth was 97.2% (inactive).

Consider `N#Cc1cnc2ccc(-c3cnc4n[nH]nc4c3)cc2c1N1CCc2cc(F)c(Cl)cc21`, for which the growth is -1.31% (active).

As for `CNC(=O)Nc1ccc(Nc2cc(-c3ccc(-n4cccn4)cc3)[nH]n2)c(C)c1`, the growth was 91.1% (inactive).

With `CN1CCN(Cc2ccc(NC(=O)c3cncc(C#Cc4cnc5ccc(N)nn45)c3)cc2C(F)(F)F)CC1`, the growth was 7.21% (active).

As to `Cc1cc(=O)oc2cc(OCCCOc3ccc(/C=C/C(=O)Nc4ccc(Br)cc4)cc3)ccc12`, the growth was 96.4% (inactive).

`C/C(CC1(O)C(=O)Nc2ccccc21)=N\O` (stereo not given): the growth was 95.4% (inactive).

For the compound `Cc1ccc2c(n1)C(=O)C(Cl)=C(Nc1ccccc1C(=O)OC(C)(C)C)C2=O`, the growth was -32.6% (active).

Turning to `COc1ccc(/C=N\NC(=O)c2cnn(CC(O)c3ccccc3)c2N)cc1OCc1ccc(Cl)cc1` (stereo not given), the growth is 62.4% (inactive).

With `NC(N)=NS(=O)(=O)c1ccc(N=Nc2c(N)nn(-c3ccc([N+](=O)[O-])cc3[N+](=O)[O-])c2N)cc1`, the growth is 99.4% (inactive).

`COc1ccccc1Cn1cc(C#N)c(N)c1C(=O)c1ccc(Br)cc1`: the growth is 85.4% (inactive).

As to `CC(=C(c1ccc(OCCN2CCCC2)cc1)c1ccc(OCCN2CCCC2)cc1)c1ccc(Cl)cc1`, the growth was -43% (active).

Turning to `CCN(CC)CCOc1ccc(C(=C(C)Cc2ccc(OC)cc2)c2ccc(OCCN(CC)CC)cc2)cc1`, the growth was 3.61% (active).

Consider `Fc1ccc(-c2cn3c(-c4c[nH]c5ccc(Br)cc45)csc3n2)cc1`, for which the growth was 63.9% (inactive).

As for `CC1=C(C)C(=O)C(Nc2cccc(C(=O)OC(C)(C)C)c2)=CC1=O`, the growth was 65% (inactive).

As to `CSc1ccc(/C(=N/N=C(N)N)c2ccc(Cl)cc2)cc1`, the growth is 13.4% (inactive).

For the compound `O=C(/C=C/Nc1ccc(S(=O)(=O)Nc2ncccn2)cc1)c1ccc(N=Cc2c(O)[nH]c3ccccc23)cc1`, the growth is 109% (inactive).

`N#Cc1c(-c2cccs2)cc(-c2cnccn2)nc1SCC(=O)N/N=C/c1cccs1`: the growth was 85.2% (inactive).

Regarding `O=S(=O)(NCCCNc1nccc(-c2[nH]c(-c3ccccc3)nc2-c2ccc(F)c(O)c2)n1)c1ccccc1`, the growth was 51.3% (inactive).

As to `CC1(C)CC[C@]2(C(=O)NCCCCCCN(CCCN)CCCN)CC[C@]3(C)C(=CC[C@@H]4[C@@]5(C)CC[C@H](O)C(C)(C)[C@@H]5CC[C@]43C)[C@@H]2C1`, the growth is 102% (inactive).

Turning to `CCOC(=O)c1c(NCC(=O)Nc2cccc([N+](=O)[O-])c2)sc(C(C)=O)c1C`, the growth was 3.1% (active).

As to `O=c1oc2ccc(-c3ccc(F)cc3F)cc2c(=O)n1-c1ccc(Br)cc1F`, the growth is 57.8% (inactive).

With `Cc1ccc2c(n1)C(=O)C(Cl)=C(Nc1cccc(C(=O)OC(C)(C)C)c1)C2=O`, the growth is 6.09% (active).

`C/C(=C(\c1ccc(O)cc1)c1ccc(OCCN2CCCCCC2)cc1)c1ccc(Cl)cc1`: the growth was -21.6% (active).

Turning to `CC1=C(C)C(=O)C(Nc2cccc(C(F)(F)F)c2)=C(Br)C1=O`, the growth was -6.02% (active).

Regarding `CC(C)C(/C=C/c1[nH]ncc1-c1cc(Cl)ccc1O)N1CCOCC1` (stereo not given), the growth is 86% (inactive).

For `Fc1cccc(Cl)c1/C=N/Nc1nc(N/N=C/c2c(F)cccc2Cl)nc(N2CCCCC2)n1`, the growth is 13.7% (inactive).

For `COc1ccc(C2C(C#N)=C(/N=C/c3ccc(Cl)cc3)Oc3c2sc2c(C)cccc32)cc1` (stereo not given), the growth was 17% (inactive).

On to `O=C(CCCCCCNC(=O)C(O)(O)C(F)(F)F)Nc1ccc(Cl)cc1`, for which the growth is 15.8% (inactive).

Regarding `O=C1C(SCc2ccccc2)=C(Cl)CN1c1ccc(Cl)cc1`, the growth is 68% (inactive).

Consider `Cc1ccc(-c2nc(SCC(=O)c3ccccc3)nc(Nc3ccc(S(N)(=O)=O)cc3)c2C#N)cc1`, for which the growth is 86.5% (inactive).

As to `O=C1C(N2CCN(c3ccccc3)CC2)=C(Cl)C(=O)c2ncccc21`, the growth was 9.67% (active).

As for `C#Cc1nc(C(=O)NCCCCCCC(=O)NO)cs1`, the growth is -26.1% (active).

Consider `C[C@H](Nc1ncnc2ccc(-c3cnc(Cl)c(NS(C)(=O)=O)c3)cc12)c1ccccc1`, for which the growth is -16.5% (active).

Regarding `Cc1ccc(/C=N/Nc2nc(Nc3ccccc3)nc(Nc3ccc(S(N)(=O)=O)cc3)n2)cc1`, the growth was 40.4% (inactive).

Turning to `Cc1ccc(S(=O)(=O)NCCCNc2nc(Nc3ccc(N4CCN(C)CC4)cc3)nc3ccsc23)cc1`, the growth is 9.91% (active).

Take `CC(C)=CCC[C@](C)(O)[C@H]1CC[C@]2(C)[C@@H]1CC[C@@H]1[C@@]3(C)CC[C@H](N)C(C)(C)[C@@H]3CC[C@]12C`: the growth was 4.46% (active).

In the case of `NNc1nnc2nc(Nc3ccccc3)nc(Nc3ccc(S(N)(=O)=O)cc3)n12`, the growth was 105% (inactive).
